This is an account of results in PubChem BioAssay.

By inhibition is commonly meant the change of the read-out against control, counted positive when it falls.

A short description of assay [1]: inhibitors of TNFa-induced NFkB p65 translocation, primary screen, imaging, HUVEC, MLSMR starter and 10KST1 sets (AID 438;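 active means inhibition above 20% together with a positive visual image hit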;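 further: compound added about 3h40 before a 20 min TNFalpha stimulation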;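 on inhibition: signal is the nuclear over cytoplasmic p65 intensity ratio per well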). Conditions: HUVEC TNFa-induced p65 nuclear translocation; cell count: measured here: nuclei count (cytotoxicity indicator), at 2.08 µM; inhibition: at 2 µM, stronger effect = higher value, 0% TNFa-plus-vehicle, 100% no-TNFa wells.
Assay [2] can be described thus: inhibitors of mutant huntingtin aggregation, primary screen, imaging, exon1htt(103Q)mCFP cells, high-content imaging (AID 483;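 active means visual image review flags a hit and inhibition of aggregation exceeds 20%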;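 further: compound exposure lasted 3 days before fixation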;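 on nuclei count: percent of the per-plate median nuclei count of sample wells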). As to conditions: exon1htt(103Q)mCFP cell line, aggregate imaging, at 2 µM; inhibition of aggregation: stronger effect = higher value; nuclei count: measured here: cell count, toxicity.
The nature of assay [3]: inhibitors of E-selectin induction by TNFa, primary screen, imaging, HUVEC, immunofluorescence, MLSMR starter and 10KST1 sets (AID 487;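 active means visually confirmed hit in the image check and inhibition above 20%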;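 on inhibition: signal is fraction of cell area covered by stained E-selectin grains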;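 on nuclei count: 100% = median nuclei count of all wells on the same plate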). Conditions: HUVEC TNFalpha-induced E-selectin immunofluorescence imaging, at 2 µM; inhibition: stronger effect = higher value; nuclei count: measured here: cell number, toxicity.
Assay [4] deals with Voltage-gated potassium channel subunit beta-2 (Rattus norvegicus) (UniProt P62483). Briefly: KvBeta enzyme negative modulators, primary screen, biochemical, NADPH fluorescence (AID 622;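 active means fluorescence slope higher than the sample average by over 3 SD, cut at about -0.22 in these data, passing the limit was not always enough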;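 further: slope of raw intensity against log time taken from 70 to 1610 s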). Conditions: recombinant KvBeta, 4-cyanobenzaldehyde reduction, at 10 µM, stronger effect = higher value.
Voltage-gated potassium channel subunit beta-2 (Rattus norvegicus), sequence (P62483 whole entry, looked up): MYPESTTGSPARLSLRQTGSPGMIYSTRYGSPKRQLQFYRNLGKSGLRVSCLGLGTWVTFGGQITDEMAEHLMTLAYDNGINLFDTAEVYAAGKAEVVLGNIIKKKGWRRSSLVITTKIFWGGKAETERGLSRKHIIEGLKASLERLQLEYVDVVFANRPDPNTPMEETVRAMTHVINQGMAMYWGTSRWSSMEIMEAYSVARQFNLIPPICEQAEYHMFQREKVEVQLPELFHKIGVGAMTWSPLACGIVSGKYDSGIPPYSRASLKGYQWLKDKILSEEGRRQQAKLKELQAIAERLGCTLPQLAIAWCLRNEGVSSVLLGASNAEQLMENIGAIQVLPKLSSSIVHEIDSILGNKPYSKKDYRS
Assay [5] has the same target. Briefly: KvBeta positive modulators, primary screen, biochemical, NADPH fluorescence (AID 623).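 Further: fluorescence intensity change per second fitted from 20 to 320 s.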 As to conditions: Recombinant KvBeta, NADPH fluorescence decrease slope, 10 min; at 10 µM; stronger effect = lower value.
The target in assay [6] is Alpha-2C adrenergic receptor (Homo sapiens) (UniProt P18825). The experiment in a line: modulators of alpha2C/GIRK thallium flux, primary screen, cell-based, HEK293 alpha2C/GIRK1/2 (AID 624;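 active means fluorescence slope after compound addition differing from the mean of all screened samples at 99.7% confidence, in either direction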;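 further: slope of fluorescence ratio to pre-addition baseline per second over 15 to 24 s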). Conditions: thallium flux BTC fluorescence, at 10 µM, actives lie on both sides.
Alpha-2C adrenergic receptor (Homo sapiens), sequence (P18825 whole entry, looked up): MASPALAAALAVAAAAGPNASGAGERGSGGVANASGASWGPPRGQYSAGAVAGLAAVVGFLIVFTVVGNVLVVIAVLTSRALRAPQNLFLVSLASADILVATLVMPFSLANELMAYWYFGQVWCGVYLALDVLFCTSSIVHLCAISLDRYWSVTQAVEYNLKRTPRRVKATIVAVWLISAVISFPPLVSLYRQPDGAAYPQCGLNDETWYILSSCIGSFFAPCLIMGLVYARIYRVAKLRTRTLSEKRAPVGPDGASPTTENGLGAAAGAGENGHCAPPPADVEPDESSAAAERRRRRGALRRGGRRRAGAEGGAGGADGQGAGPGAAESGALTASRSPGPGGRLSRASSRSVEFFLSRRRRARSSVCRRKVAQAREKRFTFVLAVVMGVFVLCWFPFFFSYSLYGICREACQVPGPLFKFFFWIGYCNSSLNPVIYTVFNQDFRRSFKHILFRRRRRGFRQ
Assay [7] can be described thus: inhibitors of Sendai virus-induced IRF3 signaling, primary screen, TLR/RLR signaling modifier project, cell-based, Sendai virus stimulus, luciferase, 10K MLSCN set (AID 602276;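 active means inhibition at or above 50% at 10 µM; inactive means inhibition below 50%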;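 further: firefly luciferase from ISG56 promoter only with Renilla not read in this screen; 0% = Sendai virus plus DMSO and 100% = medium plus DMSO without virus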). Conditions: HEK293 RL24 IRF3 luciferase reporter, at 10 µM, stronger effect = higher value. In general terms: A reporter such as luciferase makes a cellular process visible.
A short description of assay [8]: inhibitors of poly I:C-induced TLR3 signaling, primary screen, cell-based, poly I:C stimulus, luciferase, 10K MLSCN set (AID 602277;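 active means inhibition of the reporter signal at or above 50%; inactive means inhibition below 50%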). Conditions: HEK293-TLR3 RL24 IRF3 luciferase reporter, at 10 µM, stronger effect = higher value.

The source made the active and inactive calls.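 How the source made its calls, unless noted: active means NADPH fluorescence slope more negative than the mean of all samples by about 3 SD, 99.7% confidence; inactive means the rest.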

With `Cc1nn(-c2ccc(F)cc2)c2sc(C(=O)O)cc12`, the cell count in assay [1] worked out at 354. For the same compound, the inhibition was 4.7% (inactive) in assay [1], -87.2% (inactive) in assay [3], 13.2% (inactive) in assay [7] and 24% (inactive) in assay [8]. Besides, in assay [2], the inhibition of aggregation was 3.7% (inactive). For the same compound, the nuclei count in assay [2] was found to be 86.9%; in assay [3], 117%. For the same compound, the fluorescence slope in assay [4] is -0.447 (inactive). In assay [5], the NADPH fluorescence slope was -0.00011 (inactive). Besides, in assay [6], the slope is 0.00627 (inactive).

As for `CCN1CCN(C(=O)Cn2ncc3ccsc3c2=O)CC1`, the cell count in assay [1] turned out to be 697. The inhibition in assay [1] is -1.8% (inactive); in assay [3] it was -54.3% (inactive); in assay [7], 3.05% (inactive); in assay [8], 26.3% (inactive). The inhibition of aggregation in assay [2] was 27.4% (inactive). The nuclei count in assay [2] came out at 96.5%; in assay [3], 120%. Moreover, the fluorescence slope in assay [4] was -0.571 (inactive). Further, the NADPH fluorescence slope in assay [5] was -8e-06 (inactive). For the same compound, in assay [6], the slope is 0.00578 (inactive).

As for `O=C(COC(=O)C1CC2C=CC1C2)Nc1ccc2c(c1)OC(F)(F)O2` (centres undefined), in assay [1], the cell count was found to be 434. The inhibition in assay [1] is 9.3% (inactive); in assay [3] it was 11.1% (inactive); in assay [7], 15.9% (inactive); in assay [8] it was 20.1% (inactive). Also, the inhibition of aggregation in assay [2] was 13.3% (inactive). For the same compound, the nuclei count amounted to 89.2% in assay [2] and 91.8% in assay [3]. Further, the fluorescence slope in assay [4] was -0.437 (inactive). Moreover, in assay [5], the NADPH fluorescence slope is -6.4e-05 (inactive). Besides, the slope in assay [6] is 0.00772 (inactive).

As to `Cc1cc(C)n2nc[n+](C)c2n1`, in assay [1], the cell count was 685. In addition, the inhibition was -12.9% (inactive) in assay [1], -17.6% (inactive) in assay [3], -6.03% (inactive) in assay [7] and -6.5% (inactive) in assay [8]. Besides, the inhibition of aggregation in assay [2] is -10% (inactive). For the same compound, the results for the nuclei count in assay [2] and in assay [3] were 103% and 120%, respectively. Moreover, in assay [4], the fluorescence slope is -0.537 (inactive). For the same compound, the NADPH fluorescence slope in assay [5] is 3.6e-05 (inactive). For the same compound, in assay [6], the slope is 0.0066 (inactive).

`Cc1cnc(C(=O)OCC(=O)Nc2ccc(Cl)cc2Cl)cn1`: in assay [1], the cell count was 738. In addition, the inhibition is 8.7% (inactive) in assay [1], -37% (inactive) in assay [3], 10.9% (inactive) in assay [7] and 14.7% (inactive) in assay [8]. Moreover, the inhibition of aggregation in assay [2] was -16.9% (inactive). Moreover, the nuclei count in assay [2] stood at 119%; in assay [3], 94.9%. The fluorescence slope in assay [4] is -0.51 (inactive). The NADPH fluorescence slope in assay [5] is -5.1e-05 (inactive). The slope in assay [6] is 0.00552 (inactive).

As for `Cc1csc(NC(=O)c2ccoc2C)n1`, the cell count in assay [1] came out at 435. Besides, the inhibition in assay [1] is 1.3% (inactive); in assay [3], 9% (inactive); in assay [7], -53.3% (inactive); in assay [8], -87.5% (inactive). Also, the inhibition of aggregation in assay [2] was -7.1% (inactive). Besides, the nuclei count in assay [2] was 90.7%; in assay [3], 97.9%. Moreover, the fluorescence slope in assay [4] was -0.534 (inactive). Further, the NADPH fluorescence slope in assay [5] is 2.1e-05 (inactive). Besides, the slope in assay [6] was 0.00451 (inactive).

On to `CN(CC(=O)Nc1ccc2c(c1)OCCO2)S(=O)(=O)c1ccc(Br)s1`, for which the cell count in assay [1] came out at 315. In addition, the inhibition in assay [1] is -1.9% (inactive); in assay [3], -21% (inactive); in assay [7] it was -3.5% (inactive); in assay [8], 10.4% (inactive). Moreover, the inhibition of aggregation in assay [2] was -7.8% (inactive). Further, the nuclei count in assay [2] came to 100%; in assay [3], 98.5%. Moreover, the fluorescence slope in assay [4] was -0.403 (inactive). In addition, in assay [5], the NADPH fluorescence slope was -4.9e-05 (inactive). Moreover, the slope in assay [6] was 0.00399 (inactive).

Regarding `CCOC(=O)CN1CC23C=CC(O2)C(C(=O)Nc2ccc(C(C)=O)cc2)C3C1=O` (centres undefined), in assay [1], the cell count turned out to be 813. Moreover, the inhibition in assay [1] was -6.9% (inactive); in assay [3] it was -18.4% (inactive); in assay [7], -3.34% (inactive); in assay [8], 7.25% (inactive). The inhibition of aggregation in assay [2] is -2.6% (inactive). Also, the nuclei count in assay [2] and in assay [3] was 127% throughout. Besides, the fluorescence slope in assay [4] was -0.574 (inactive). The NADPH fluorescence slope in assay [5] was -2.3e-05 (inactive). For the same compound, in assay [6], the slope was 0.00637 (inactive).

As for `Cc1cc(C)cc(-n2nnc(C(=O)NCc3ccco3)c2N)c1`, the cell count in assay [1] came to 500. The inhibition in assay [1] is 0.2% (inactive); in assay [3], -36.2% (inactive); in assay [7], -5.79% (inactive); in assay [8], 100% (active). The inhibition of aggregation in assay [2] is -20.1% (inactive). Moreover, the nuclei count in assay [2] is 119%; in assay [3], 107%. Moreover, the fluorescence slope in assay [4] was -0.557 (inactive). Moreover, in assay [5], the NADPH fluorescence slope was -1.1e-05 (inactive). Further, the slope in assay [6] was 0.00643 (inactive).

`c1ccc(Cn2ncc3c2ncn2c(-c4ccncc4)nnc32)cc1`: in assay [1], the cell count came to 430. Also, the inhibition in assay [1] was -10.4% (inactive); in assay [3], -36% (inactive); in assay [7], -13.1% (inactive); in assay [8], -7.97% (inactive). The inhibition of aggregation in assay [2] was -7.2% (inactive). The values for the nuclei count in assay [2] and in assay [3] were 117% and 98.3%, respectively. Further, the fluorescence slope in assay [4] is -0.517 (inactive). Besides, the NADPH fluorescence slope in assay [5] is -1.5e-05 (inactive). In assay [6], the slope was 0.00557 (inactive).

Consider `CCc1ccc(NC(=O)C2CC(=O)N(C(C)C)C2)cc1` (centres undefined), for which, in assay [1], the cell count is 346. Also, the inhibition was -6.8% (inactive) in assay [1], -6.6% (inactive) in assay [3], 7.09% (inactive) in assay [7] and 0.245% (inactive) in assay [8]. For the same compound, the inhibition of aggregation in assay [2] was 23.8% (inactive). Also, the nuclei count in assay [2] amounted to 92.5%; in assay [3], 75.6%. Moreover, in assay [4], the fluorescence slope is -0.62 (inactive). Further, the NADPH fluorescence slope in assay [5] is 2.5e-05 (inactive). The slope in assay [6] was 0.00536 (inactive).

Regarding `O=C(CSc1nnc(Cc2cccs2)n1Cc1ccco1)Nc1cccc(Cl)c1`, the cell count in assay [1] was 677. Besides, the inhibition is -3.5% (inactive) in assay [1], -30.1% (inactive) in assay [3], 13.6% (inactive) in assay [7] and 31.6% (inactive) in assay [8]. Further, in assay [2], the inhibition of aggregation was -13.8% (inactive). The nuclei count turned out to be 108% in assay [2] and 116% in assay [3]. Moreover, the fluorescence slope in assay [4] was -0.397 (inactive). The NADPH fluorescence slope in assay [5] was 1.1e-05 (inactive). Moreover, in assay [6], the slope is 0.0045 (inactive).

For the compound `CC(C)C(=O)Nc1ccc2c(c1)nc1n2CCSC1`, the cell count in assay [1] was found to be 378. Besides, the inhibition in assay [1] was -2.5% (inactive); in assay [3], -3.7% (inactive); in assay [7] it was -12.7% (inactive); in assay [8] it was -20.2% (inactive). For the same compound, in assay [2], the inhibition of aggregation was -0.8% (inactive). For the same compound, the nuclei count in assay [2] is 113%; in assay [3], 109%. In addition, the fluorescence slope in assay [4] was -0.361 (inactive). Further, the NADPH fluorescence slope in assay [5] is 1.9e-05 (inactive). Further, the slope in assay [6] was 0.00311 (inactive).

In the case of `COc1ccc(C2=NO[C@@H]3C(=O)N(c4ccc5c(c4)OCCO5)C(=O)[C@H]23)cc1OC`, the cell count in assay [1] was determined as 608. Further, the inhibition in assay [1] is -17.3% (inactive); in assay [3], 11.8% (inactive); in assay [7], -13.6% (inactive); in assay [8] it was 6.66% (inactive). Also, the inhibition of aggregation in assay [2] is -8.9% (inactive). Moreover, the nuclei count turned out to be 111% in assay [2] and 98.1% in assay [3]. Moreover, in assay [4], the fluorescence slope was -0.541 (inactive). The NADPH fluorescence slope in assay [5] was 8.6e-06 (inactive). Further, the slope in assay [6] is 0.0052 (inactive).
